Reference: PubChem BioAssay AID1159580 (chemical genetic matrix, 2015)
The campaign covered roughly 5,500 compounds. About 2,000 (36%) were called active. Inconclusive results (about 18%) are left out. No stated cut-off is given here; in the data, active means normalized growth mostly below about 0.91 (no sharp cut-off); inconclusive means no clear call, values can overlap the other calls; inactive means mostly above about 0.92. Some of the results follow.

Assay: chemical genetic growth profiling, strain panel (AID 1159580);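 further: tested at 20 µM; growth read once vehicle control cultures reached saturation at 30 °C; 1 = growth at the plate median or of vehicle wells; lower values mean less growth of the strain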
Settings: S. cerevisiae deletion strains, growth OD
[1] = locus YAR019C, strain CDC15, active compounds read low
[2] = locus YBL105C, strain PKC1, active compounds read low
[3] = locus YBR135W, strain CKS1, active compounds read low
[4] = locus YBR136W, strain MEC1, active compounds read low
[5] = locus YBR160W, strain CDC28, active compounds read low
[6] = locus YDL017W, strain CDC7, active compounds read low
[7] = locus YDL028C, strain MPS1, active compounds read low
[8] = locus YDL101C, strain DUN1, active compounds read low
[9] = locus YDL108W, strain KIN28, active compounds read low
[10] = locus YDL132W, strain cdc53, active compounds read low
[11] = locus YDL214C, strain PRR2, active compounds read low
[12] = locus YDR052C, strain DBF4, active compounds read low
[13] = locus YDR054C, strain cdc34, active compounds read low
[14] = locus YDR226W, strain ADK1, active compounds read low
[15] = locus YDR477W, strain SNF1, active compounds read low
[16] = locus YER123W, strain YCK3, active compounds read low
[17] = locus YER133W, strain GLC7, active compounds read low
[18] = locus YFL009W, strain cdc4, active compounds read low
[19] = locus YFL029C, strain CAK1, active compounds read low
[20] = locus YFR003C, strain YPI1, active compounds read low
[21] = locus YFR019W, strain FAB1, active compounds read low
[22] = locus YFR028C, strain CDC14, active compounds read low
[23] = locus YGR040W, strain KSS1, active compounds read low
[24] = locus YGR052W, strain FMP48, active compounds read low
[25] = locus YGR092W, strain DBF2, active compounds read low
[26] = locus YHR030C, strain SLT2, active compounds read low
[27] = locus YHR079C, strain IRE1, active compounds read low
[28] = locus YHR082C, strain KSP1, active compounds read low
[29] = locus YHR205W, strain SCH9, active compounds read low
[30] = locus YIL147C, strain SLN1, active compounds read low
[31] = locus YJL095W, strain BCK1, active compounds read low
[32] = locus YJL128C, strain PBS2, active compounds read low
[33] = locus YJL157C, strain FAR1, active compounds read low
[34] = locus YJR016C, strain ILV3, active compounds read low
[35] = locus YJR066W, strain TOR1 (second series), active compounds read low
[36] = locus YJR066W, strain TOR1, active compounds read low
[37] = locus YKL048C, strain ELM1, active compounds read low
[38] = locus YKL067W, strain YNK1, active compounds read low
[39] = locus YKL101W, strain HSL1, active compounds read low
[40] = locus YKL193C, strain SDS22, active compounds read low
[41] = locus YKL203C, strain TOR2, active compounds read low
[42] = locus YLR113W, strain HOG1, active compounds read low
[43] = locus YLR133W, strain CKI1, active compounds read low
[44] = locus YLR403W, strain SFP1, active compounds read low
[45] = locus YML070W, strain DAK1, active compounds read low
[46] = locus YMR001C, strain CDC5, active compounds read low
[47] = locus YMR205C, strain PFK2 (second series), active compounds read low
[48] = locus YMR277W, strain FCP1, active compounds read low
[49] = locus YNL006W, strain LST8, active compounds read low
[50] = locus YNL020C, strain ARK1, active compounds read low
[51] = locus YNL161W, strain CBK1, active compounds read low
[52] = locus YNL183C, strain NPR1, active compounds read low
[53] = locus YNL207W, strain RIO2, active compounds read low
[54] = locus YNL222W, strain SSU72, active compounds read low
[55] = locus YNL307C, strain MCK1 (second series), active compounds read low
[56] = locus YOL078W, strain AVO1, active compounds read low
[57] = locus YOL136C, strain PFK27, active compounds read low
[58] = locus YOR061W, strain CKA2, active compounds read low
[59] = locus YOR119C, strain RIO1, active compounds read low
[60] = locus YOR231W, strain MKK1, active compounds read low
[61] = locus YOR329C, strain SCD5, active compounds read low
[62] = locus YPL031C, strain PHO85, active compounds read low
[63] = locus YPL153C, strain RAD53, active compounds read low
[64] = locus YPL204W, strain HRR25, active compounds read low
[65] = locus YPL209C, strain IPL1, active compounds read low
[66] = locus YPL256C, strain CLN2, active compounds read low
[67] = locus YPR025C, strain CCL1, active compounds read low
[68] = locus YPR106W, strain ISR1, active compounds read low
[69] = locus YPR111W, strain DBF20, active compounds read low
[70] = strain NNK1, active compounds read low
[71] = strain TSCII, active compounds read low

Measured: normalized growth

O=[N+]([O-])c1cc(C(F)(F)F)ccc1Sc1n[nH]c(-c2cc(Cl)cc(Cl)c2)n1
active: [11] 0.537 | [15] 0.578 | [16] 0.329 | [17] 0.716 | [21] 0.207 | [23] 0.678 | [24] 0.541 | [25] 0.129 | [26] 0.147 | [27] 0.131 | [28] 0.231 | [29] 0.472 | [31] 0.228 | [33] 0.15 | [35] 0.203 | [36] 0.16 | [37] 0.298 | [38] 0.426 | [39] 0.201 | [41] 0.601 | [42] 0.223 | [43] 0.164 | [44] 0.602 | [45] 0.293 | [47] 0.399 | [50] 0.133 | [52] 0.497 | [55] 0.14 | [57] 0.194 | [58] 0.164 | [59] 0.673 | [60] 0.155 | [62] 0.32 | [63] 0.26 | [64] 0.255 | [66] 0.166
inactive: [1] 0.925 | [2] 0.954 | [3] 0.951 | [4] 0.936 | [5] 0.935 | [6] 0.95 | [7] 0.917 | [8] 0.987 | [9] 0.94 | [10] 0.937 | [12] 0.944 | [13] 0.896 | [14] 0.943 | [18] 0.909 | [19] 0.929 | [20] 0.954 | [22] 0.933 | [30] 0.929 | [32] 0.811 | [34] 0.939 | [40] 0.94 | [46] 0.925 | [48] 0.926 | [49] 0.931 | [51] 0.949 | [53] 0.948 | [54] 0.935 | [56] 0.943 | [61] 0.939 | [65] 0.948 | [67] 0.952 | [68] 0.944 | [69] 0.908 | [70] 0.917 | [71] 0.919

O=C(Nc1ccccc1Sc1ccc(C(F)(F)F)cc1[N+](=O)[O-])C(Cl)Cl
inactive: [1] 0.997 | [2] 0.994 | [3] 0.987 | [4] 0.991 | [5] 0.994 | [6] 1.01 | [7] 0.992 | [8] 0.983 | [9] 0.991 | [10] 0.994 | [11] 0.952 | [12] 1 | [13] 0.998 | [14] 0.993 | [15] 0.985 | [16] 0.958 | [17] 0.959 | [18] 0.995 | [19] 0.996 | [20] 0.986 | [21] 0.955 | [22] 0.983 | [23] 0.964 | [24] 0.963 | [25] 0.909 | [26] 0.985 | [27] 0.973 | [28] 1.02 | [29] 0.864 | [30] 0.995 | [31] 0.894 | [32] 0.945 | [33] 0.961 | [34] 0.999 | [35] 0.933 | [36] 1.01 | [37] 0.949 | [38] 0.934 | [39] 0.946 | [40] 0.996 | [41] 1.01 | [42] 0.907 | [43] 0.947 | [44] 0.915 | [45] 0.938 | [46] 0.998 | [47] 0.953 | [48] 0.984 | [49] 0.986 | [50] 0.959 | [51] 0.993 | [52] 0.96 | [53] 0.989 | [54] 0.99 | [55] 0.903 | [56] 0.99 | [57] 0.907 | [58] 0.97 | [59] 1.05 | [60] 0.935 | [61] 0.997 | [62] 0.984 | [63] 0.991 | [64] 0.958 | [65] 0.992 | [66] 1.02 | [67] 0.997 | [68] 0.996 | [69] 0.967 | [70] 0.976 | [71] 0.992
